Results taken from ChEMBL document CHEMBL3988442, “University of Dundee, Small-Polar-MMV Screening Library” (2021).
For some assays here: Measured potencies and affinities stand elsewhere.

What was measured:
Design in all cases: scale not given: direction of the effect not stated beside the values
[1] = target: Protein translocase subunit SecA (Escherichia coli (strain K12)) (UniProt P10408); assay: Assay to Identify E. coli SecA ATPase Inhibitors; type: functional; settings: 30 µM
[2] = target: T1, Ubiquitin-activating enzyme e1, putative (Leishmania donovani (strain BPK282A1)) (UniProt E9BSI1); assay: Leishmania donovani Ubiquitin Activating Enzyme (LdE1); type: functional; settings: 30 µM
T1 sequence (whole entry): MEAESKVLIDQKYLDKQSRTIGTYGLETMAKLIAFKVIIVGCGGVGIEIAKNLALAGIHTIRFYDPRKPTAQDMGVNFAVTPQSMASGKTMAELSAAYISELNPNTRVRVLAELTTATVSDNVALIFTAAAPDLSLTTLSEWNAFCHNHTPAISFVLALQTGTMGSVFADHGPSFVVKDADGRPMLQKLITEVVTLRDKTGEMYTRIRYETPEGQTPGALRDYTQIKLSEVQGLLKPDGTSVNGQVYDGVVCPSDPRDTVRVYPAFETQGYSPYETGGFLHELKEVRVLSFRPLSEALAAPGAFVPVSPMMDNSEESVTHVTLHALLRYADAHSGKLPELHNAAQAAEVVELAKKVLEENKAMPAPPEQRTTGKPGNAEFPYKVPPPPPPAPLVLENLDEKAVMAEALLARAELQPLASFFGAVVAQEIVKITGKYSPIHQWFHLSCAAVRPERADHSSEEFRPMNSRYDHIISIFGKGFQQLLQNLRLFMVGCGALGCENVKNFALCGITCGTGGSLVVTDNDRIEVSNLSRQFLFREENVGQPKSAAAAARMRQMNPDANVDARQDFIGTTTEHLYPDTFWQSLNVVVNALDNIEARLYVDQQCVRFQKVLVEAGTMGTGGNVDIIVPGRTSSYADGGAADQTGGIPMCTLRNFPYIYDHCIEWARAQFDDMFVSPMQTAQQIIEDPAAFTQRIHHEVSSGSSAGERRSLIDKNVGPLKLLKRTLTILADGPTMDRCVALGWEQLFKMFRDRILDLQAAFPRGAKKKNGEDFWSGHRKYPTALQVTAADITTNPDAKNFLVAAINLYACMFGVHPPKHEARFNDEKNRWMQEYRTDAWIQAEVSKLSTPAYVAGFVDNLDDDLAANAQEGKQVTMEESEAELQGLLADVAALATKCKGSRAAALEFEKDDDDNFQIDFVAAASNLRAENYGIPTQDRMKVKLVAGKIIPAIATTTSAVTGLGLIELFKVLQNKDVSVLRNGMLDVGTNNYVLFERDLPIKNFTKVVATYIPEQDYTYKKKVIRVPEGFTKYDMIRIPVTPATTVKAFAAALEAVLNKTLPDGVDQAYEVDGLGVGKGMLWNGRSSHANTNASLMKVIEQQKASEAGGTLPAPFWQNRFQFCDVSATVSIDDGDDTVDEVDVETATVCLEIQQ

[3] = target: AMP-activated protein kinase, AMPK (Homo sapiens) (UniProt P54646+O43741+P54619+Q9UGJ0+Q9Y478+Q13131+Q9UGI9); assay: AMP-dependent Kinase enzyme assay. An in vitro enzyme assay that detects ADP turnover that is directly proportional to AMPK activity. This uses naive AMPK that is activated during the assay with MK-8722; type: functional; settings: 30 µM
[4] = target: Sialic acid-binding Ig-like lectin 9 (Homo sapiens) (UniProt Q9Y336); assay: Hs-Siglec9 ALPHAscreen SOP 20170721; settings: 10 µM
Sequence of Sialic acid-binding Ig-like lectin 9 (Homo sapiens) (Q9Y336 whole entry): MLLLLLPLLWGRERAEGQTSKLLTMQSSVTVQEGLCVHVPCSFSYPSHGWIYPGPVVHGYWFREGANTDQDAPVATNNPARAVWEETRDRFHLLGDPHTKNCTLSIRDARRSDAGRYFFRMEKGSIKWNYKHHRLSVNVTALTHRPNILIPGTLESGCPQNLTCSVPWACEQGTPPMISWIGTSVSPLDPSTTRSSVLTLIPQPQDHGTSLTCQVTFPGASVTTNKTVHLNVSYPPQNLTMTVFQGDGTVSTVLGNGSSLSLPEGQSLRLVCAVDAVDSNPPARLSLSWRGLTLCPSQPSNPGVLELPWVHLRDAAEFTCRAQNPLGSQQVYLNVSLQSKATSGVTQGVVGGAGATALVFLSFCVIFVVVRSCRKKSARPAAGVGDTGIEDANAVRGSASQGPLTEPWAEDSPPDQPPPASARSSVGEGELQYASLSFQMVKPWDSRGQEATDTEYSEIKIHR

[5] = tested on: Trypanosoma cruzi; assay: Trypanosoma cruzi phosphomannomutase and mannose-1-phosphate guanylyltransferase assay; type: functional; settings: 10 µM
[6] = target: T2, Arginase-2, mitochondrial (Homo sapiens) (UniProt P78540); assay: in vitro enzyme assay to detect the production of urea directly proportional to the activity of Arginase II; type: functional; settings: 33.3 µM; also: in the data most compounds retested in dose-response had high values
T2 sequence (whole entry): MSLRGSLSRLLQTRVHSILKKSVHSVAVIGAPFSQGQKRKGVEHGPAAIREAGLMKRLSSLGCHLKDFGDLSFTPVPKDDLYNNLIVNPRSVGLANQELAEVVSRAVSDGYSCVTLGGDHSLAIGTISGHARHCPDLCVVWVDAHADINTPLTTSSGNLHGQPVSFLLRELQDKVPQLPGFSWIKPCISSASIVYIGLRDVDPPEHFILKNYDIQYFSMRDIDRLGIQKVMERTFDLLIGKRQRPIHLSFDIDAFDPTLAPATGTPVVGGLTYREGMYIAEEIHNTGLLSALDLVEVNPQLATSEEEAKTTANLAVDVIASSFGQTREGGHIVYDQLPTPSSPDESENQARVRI

[7] = target: T3, Proteasome subunit beta (Trypanosoma cruzi) (UniProt O96673); assay: Trypanosoma cruzi proteasome chymotrypsin-like activity (TcProtChymo) assay.; also: in the data most compounds retested in dose-response had high values; type: functional; settings: 9.37 µM
T3 sequence (whole entry): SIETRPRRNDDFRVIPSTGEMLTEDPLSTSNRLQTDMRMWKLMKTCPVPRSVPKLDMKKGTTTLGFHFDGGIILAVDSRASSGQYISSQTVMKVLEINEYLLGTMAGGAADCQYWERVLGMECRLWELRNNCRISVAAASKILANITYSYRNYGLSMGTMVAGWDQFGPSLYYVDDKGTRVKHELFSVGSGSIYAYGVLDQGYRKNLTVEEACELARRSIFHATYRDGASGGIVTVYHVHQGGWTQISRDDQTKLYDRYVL

[8] = species on record: Homo sapiens; assay: To identify inhibition of the IFN signalling (Jak-Stat) pathway via expression of an eGFP reporter gene under the control of an IFN-stimulated response element (ISRE) containing MxA promoter.; type: functional; settings: 30 µM
[9] = target: T4, Tyrosyl-tRNA synthetase, putative (Trypanosoma cruzi (strain CL Brener)) (UniProt Q4DSP6); assay: Trypanosoma cruzi tyrosyl tRNA synthetase (TcYRS) _High Tyrosine SOP; type: functional; settings: 30 µM; also: in the data most compounds retested in dose-response had high values
T4 sequence (whole entry): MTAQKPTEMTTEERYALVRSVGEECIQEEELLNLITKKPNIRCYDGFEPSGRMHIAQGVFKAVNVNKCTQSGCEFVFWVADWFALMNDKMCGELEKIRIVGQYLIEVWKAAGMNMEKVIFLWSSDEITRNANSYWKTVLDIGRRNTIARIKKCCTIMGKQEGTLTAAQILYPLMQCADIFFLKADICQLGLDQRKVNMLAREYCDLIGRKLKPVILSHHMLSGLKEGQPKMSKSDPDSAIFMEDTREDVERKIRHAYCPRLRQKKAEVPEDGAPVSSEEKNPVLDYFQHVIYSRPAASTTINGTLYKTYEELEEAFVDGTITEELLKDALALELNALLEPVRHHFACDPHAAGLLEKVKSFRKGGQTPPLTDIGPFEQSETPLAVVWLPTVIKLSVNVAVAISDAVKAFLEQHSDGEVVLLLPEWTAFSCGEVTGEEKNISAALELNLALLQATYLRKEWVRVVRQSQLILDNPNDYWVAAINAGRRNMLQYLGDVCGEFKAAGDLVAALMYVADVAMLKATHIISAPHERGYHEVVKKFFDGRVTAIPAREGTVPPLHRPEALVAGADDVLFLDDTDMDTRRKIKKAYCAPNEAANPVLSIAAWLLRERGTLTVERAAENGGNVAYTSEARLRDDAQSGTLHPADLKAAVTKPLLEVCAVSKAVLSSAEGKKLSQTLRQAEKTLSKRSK

[10] = target: T4, Tyrosyl-tRNA synthetase, putative (Trypanosoma cruzi (strain CL Brener)); assay: Trypanosoma cruzi tyrosyl tRNA synthetase (TcYRS) SOP; type: functional; settings: 30 µM
[11] = target: Chromo domain-containing protein 1 (Saccharomyces cerevisiae (strain ATCC 204508 / S288c) (Baker's yeast)) (UniProt P32657); assay: ScCHD-1 Enzyme Inhibition Assay; type: functional; settings: 30 µM; also: in the data most compounds retested in dose-response had high values
Sequence of Chromo domain-containing protein 1 (Saccharomyces cerevisiae (strain ATCC 204508 / S288c) (Baker's yeast)) (P32657 whole entry, the tested form may be a part): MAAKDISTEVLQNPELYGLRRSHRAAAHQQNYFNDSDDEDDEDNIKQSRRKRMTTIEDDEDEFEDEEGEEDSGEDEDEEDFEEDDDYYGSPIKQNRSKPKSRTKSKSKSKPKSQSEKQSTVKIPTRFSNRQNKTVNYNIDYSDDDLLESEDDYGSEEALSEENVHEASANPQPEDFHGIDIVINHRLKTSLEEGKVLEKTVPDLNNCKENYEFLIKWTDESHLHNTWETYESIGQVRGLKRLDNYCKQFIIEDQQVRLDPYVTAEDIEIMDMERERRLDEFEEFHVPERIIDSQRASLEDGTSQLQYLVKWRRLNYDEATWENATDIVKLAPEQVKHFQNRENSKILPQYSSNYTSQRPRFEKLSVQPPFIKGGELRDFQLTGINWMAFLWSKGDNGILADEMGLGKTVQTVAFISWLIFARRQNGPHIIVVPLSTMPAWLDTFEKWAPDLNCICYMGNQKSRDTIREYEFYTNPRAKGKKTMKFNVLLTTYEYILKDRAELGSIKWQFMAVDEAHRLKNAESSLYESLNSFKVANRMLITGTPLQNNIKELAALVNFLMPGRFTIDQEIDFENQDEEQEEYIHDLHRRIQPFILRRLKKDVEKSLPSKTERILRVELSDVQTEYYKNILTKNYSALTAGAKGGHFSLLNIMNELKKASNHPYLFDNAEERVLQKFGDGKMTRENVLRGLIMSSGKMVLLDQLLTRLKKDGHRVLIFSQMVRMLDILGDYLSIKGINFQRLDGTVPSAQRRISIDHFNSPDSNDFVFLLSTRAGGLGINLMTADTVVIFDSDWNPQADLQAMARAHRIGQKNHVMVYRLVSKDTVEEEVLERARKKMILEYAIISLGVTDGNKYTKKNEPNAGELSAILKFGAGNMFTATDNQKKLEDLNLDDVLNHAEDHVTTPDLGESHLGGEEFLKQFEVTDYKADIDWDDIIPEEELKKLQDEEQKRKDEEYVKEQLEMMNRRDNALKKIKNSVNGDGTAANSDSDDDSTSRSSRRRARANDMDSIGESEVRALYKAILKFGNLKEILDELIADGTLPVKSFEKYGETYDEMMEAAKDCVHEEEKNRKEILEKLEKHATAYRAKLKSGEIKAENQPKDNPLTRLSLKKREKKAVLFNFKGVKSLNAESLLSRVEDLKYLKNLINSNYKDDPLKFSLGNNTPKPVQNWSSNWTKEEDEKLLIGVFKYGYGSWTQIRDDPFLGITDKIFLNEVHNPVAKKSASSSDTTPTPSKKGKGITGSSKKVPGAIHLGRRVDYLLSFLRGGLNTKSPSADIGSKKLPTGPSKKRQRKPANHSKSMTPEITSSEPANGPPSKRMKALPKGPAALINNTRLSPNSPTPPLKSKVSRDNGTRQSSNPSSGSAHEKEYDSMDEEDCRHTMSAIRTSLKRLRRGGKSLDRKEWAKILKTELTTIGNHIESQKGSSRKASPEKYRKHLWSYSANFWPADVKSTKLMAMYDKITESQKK

Sequence of Protein translocase subunit SecA (Escherichia coli (strain K12)) (P10408 whole entry): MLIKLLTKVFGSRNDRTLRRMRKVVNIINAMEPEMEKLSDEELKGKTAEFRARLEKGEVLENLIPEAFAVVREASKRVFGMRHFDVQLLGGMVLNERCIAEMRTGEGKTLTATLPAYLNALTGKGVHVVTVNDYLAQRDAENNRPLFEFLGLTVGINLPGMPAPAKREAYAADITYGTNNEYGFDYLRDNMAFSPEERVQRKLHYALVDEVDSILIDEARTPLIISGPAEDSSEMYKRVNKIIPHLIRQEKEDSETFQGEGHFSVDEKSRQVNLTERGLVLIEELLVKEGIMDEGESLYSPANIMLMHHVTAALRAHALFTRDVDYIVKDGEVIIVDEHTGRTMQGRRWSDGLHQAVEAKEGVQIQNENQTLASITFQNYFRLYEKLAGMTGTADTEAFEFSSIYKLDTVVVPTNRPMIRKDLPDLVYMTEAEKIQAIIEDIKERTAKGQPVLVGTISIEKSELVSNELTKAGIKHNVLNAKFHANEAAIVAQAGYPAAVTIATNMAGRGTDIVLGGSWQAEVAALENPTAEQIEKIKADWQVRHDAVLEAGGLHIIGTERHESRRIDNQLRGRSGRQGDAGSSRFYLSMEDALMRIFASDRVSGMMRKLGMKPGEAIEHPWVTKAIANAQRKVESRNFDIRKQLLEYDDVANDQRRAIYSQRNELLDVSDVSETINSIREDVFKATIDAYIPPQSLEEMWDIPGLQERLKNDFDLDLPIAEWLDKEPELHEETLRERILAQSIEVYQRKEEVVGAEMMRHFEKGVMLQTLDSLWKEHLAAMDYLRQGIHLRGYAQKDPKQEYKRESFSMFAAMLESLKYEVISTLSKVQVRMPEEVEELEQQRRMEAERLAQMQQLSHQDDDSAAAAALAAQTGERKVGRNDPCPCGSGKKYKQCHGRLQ

Row | Structure (SMILES) | Percent Effect [1] [%] | Percent Effect [2] [%] | Percent Effect [3] [%] | Percent Effect [4] [%] | Percent Effect [5] [%] | Percent Effect [6] [%] | Percent Effect [7] [%] | Percent Effect [8] [%] | Percent Effect [9] [%] | Percent Effect [10] [%] | Percent Effect [11] [%]
1 | CCN(CC)C(=O)c1ccn(COc2ccccc2)n1 | -2.87 | -4 | 2.57 | 5.83 | 4.32 | -2.99 | 8.5 | 1.5 | 5.29 | 10.3 | -0.306
2 | c1cnc(NCc2cncc3c2CCN(Cc2cccs2)C3)nc1 | -0.336 | 10.7 | 8.51 | -0.683 | -7.28 | 2.1 | 9.43 | 12.1 | 3.19 | 8.97 | -5.11
3 | CNC(=O)[C@H]1C[C@@H]2CN(S(=O)(=O)c3ccccc3)C[C@@H]2N1C | -2.19 | -5.2 | 3.6 | 3.49 | -0.492 | -13.8 | 1.83 | 6.5 | 2.15 | -1.24 | 2.52
4 | Cc1cc(CN(C)C(=O)NC2CCCN(c3ncccn3)C2)no1 (stereo unspecified) | -1.33 | 5.26 | 1.46 | 4.34 | 3.01 | -1.92 | 2.34 | -2.99 | 9.31 | 21.9 | -10.3
5 | CCC(CC)C(O)CNC(=O)Nc1cc(C)nn1C (stereo unspecified) | -6.46 | 5.06 | 0.487 | 6.21 | 6.7 | -1.9 | 5.16 | -23.6 | 1.48 | 16.5 | -6.04
6 | CS(=O)(=O)c1ccc(C(O)CN2CCC(c3ccn[nH]3)CC2)cc1 (stereo unspecified) | -2.89 | 15.2 | -2.45 | -1.3 | -2.17 | 4.94 | 5.32 | -11.8 | 5.42 | 16.5 | -6.15
7 | C[S+]([O-])c1nncn1CC(=O)c1ccc(Cl)c(Cl)c1 (stereo unspecified) | -5.28 | 8.11 | -4.71 | 15.3 | 5.57 | 2.73 | 4.38 | -5.62 | -4.3 | 1.24 | -5.11
8 | Cc1n[nH]c(C)c1NC(=O)CN1CCn2c(nnc2C(C)C)C1 | -0.613 | 2.6 | 7.19 | 2.99 | 2.06 | 2.74 | 5.42 | -7.56 | 0 | 0 | -16.6
9 | Cc1cc(N2CCN(Cc3ccccc3)CC(O)C2)cc(C)n1 (stereo unspecified) | -7.08 | -2.7 | 1.17 | 11.4 | -1.74 | -3.81 | 2.07 | 20.1 | -0.529 | 4.88 | -1.99
10 | CO[C@H]1CCN(c2ncccn2)[C@H]1Cc1ccccc1 | 1.4 | 2.6 | -1.1 | 7.23 | -3.25 | -13.8 | 16 | 13.8 | 5.38 | 8.64 | -1.72
11 | Cn1cc(CN2CC[C@H]3OCC[C@@H](C(=O)N4CCCCO4)[C@@H]3C2)cn1 | -3.19 | 9.33 | -0.147 | 1.18 | -0.982 | -6.51 | 11.3 | 6.18 | 2.12 | 7.69 | -4.05
12 | Cc1cc(C(=O)N2CCc3ncc(CN4CCOCC4)n3CC2)no1 | -4.01 | 0 | 1.62 | 0.585 | 0.0978 | -15.6 | -3.51 | -3.46 | -3.24 | -5.13 | 8.28
13 | CC(=O)Nc1nc(CN2CCCC2Cn2cncn2)cs1 (stereo unspecified) | -7.57 | 13 | -6.56 | 16.5 | 10.3 | 2.85 | 9.29 | 18.8 | 9.71 | 26.8 | -12.8
14 | CN(C)CC1CN(Cc2csc(C3CCCC3)n2)CCO1 (stereo unspecified) | -2.18 | 5.26 | -6.29 | 9.69 | 6.63 | 0.36 | 7.02 | -33 | 8.37 | 16.1 | 4.62
15 | Cc1nn(CCn2ccnc2-c2cc3n(n2)CCCNC3)c(C)c1Cl | -4.62 | 21.3 | -6.15 | 20.4 | 5.75 | 6.25 | 16.9 | 21.8 | 7.1 | 23.5 | -7.41
16 | Cn1cc(CN2CCCn3cnc(CN4CCCC4=O)c3C2)cn1 | -2.78 | -2.67 | 4.3 | 32.8 | -1.74 | -23.5 | 3.76 | -13.1 | 1.04 | 2.5 | -4.19
